The values that follow come from PubChem BioAssay (EPA / NIEHS).

Broadly, the AC50 is the concentration giving half of the maximal activity seen.

Records with an inconclusive call do not appear. A structure can be active in one record and inactive in another. The source made the active and inactive calls. The calls were made as follows, unless noted: active = hit-call score of the fitted dose curve at least 0.9, where 1 is the maximum; inconclusive = response in the unintended direction; inactive = score below 0.9.

The nature of experiment [1]: STM_H9_OrnithineISnorm_perc: Stemina devTOX quickPredict H9 human embryonic stem cell (hESC)-based Assay for Ornithine (ORN) Metabolite Biomarker, Normalized (AID 2283712; active = hit-call score of the fitted dose curve at least 0.9, where 1 is the maximum; inactive = score below 0.9;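 also: ornithine released into spent medium during last day measured by mass spectrometry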). In a few lines:
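H9 human embryonic stem cells kept pluripotent receive test chemical over 72 h, refreshed daily by media exchange. Media from the closing 24 h is deproteinized and analysed by UPLC-HRMS on an amide column; ornithine signal is scaled to labelled standard and vehicle.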

Experiment [2] in a line: STM_H9_CystineISnorm_perc: Stemina devTOX quickPredict H9 human embryonic stem cell (hESC)-based Assay for Cystine (CYSS) Metabolite Biomarker, Normalized (AID 2283713; active = hit-call score of the fitted dose curve at least 0.9, where 1 is the maximum; inactive = score below 0.9). In outline:
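H9 hESC, pluripotent; compound 72h, re-dosed q24h with medium change. Last-24h medium → 40% acetonitrile deproteinization → UPLC-HRMS. CYSS area / C13-CYSS standard, then % of 0.1% DMSO median.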

Experiment [3] in a line: Tanguay_ZF_120hpf_ActivityScore_legacy: (Legacy) Oregon State University Tanguay Lab 120 Hour Post-fertilization zebrafish Assay Score for Activity (AID 2283742).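 As to AC50: dechorionated Tropical 5D wild-type zebrafish embryos held singly per well; static exposure from 6 hpf until 120 hpf at 28 °C.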 In outline: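 Dechorionated Tropical 5D embryos, one per well from 6 hpf, statically exposed to 120 hpf at 28 °C in 0.64% DMSO. Mortality and malformations scored binary by brightfield microscopy; activity score combines 18 endpoints, fitted positively versus DMSO.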

A short description of experiment [4]: STM_H9_OrnCyssISnorm_ratio: Stemina devTOX quickPredict H9 human embryonic stem cell (hESC)-based Assay for Ornithine (ORN):Cystine (CYSS) Ratio (AID 2283714). In a few lines:
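Undifferentiated H9 hESCs exposed 72 h, media and compound replaced every 24 h; final 24-h conditioned media deproteinized and analysed by UPLC-HRMS against C13 spike-ins. Value is the internal-standard-normalized ORN/CYSS ratio versus 0.1% DMSO.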

In experiment [5] the target is Luciferin 4-monooxygenase (Photinus pyralis) (UniProt P08659). Nature of the experiment: CCTE_Simmons_QuantiLum_inhib_2: CCTE's Firefly Luciferase Inhibition Assay, Simmons Lab (AID 2283767). In a few lines:
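Luminescence loss relative to DMSO vehicle defines inhibition; detection reagent containing 150 uM D-luciferin and 147 uM dATP (final, pH 7.8) is injected immediately before each read. Enzyme is preincubated with an 8-point titration (5 nM–87.5 uM final) for 30 min at 37C.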

Experiment [6] is described as follows: CEETOX_H295R_MTT_cell_viability: Viability Assessment in the CeeTox HT-H295R MTT Assay (AID 2283718; active = hit-call score of the fitted dose curve at least 0.9, where 1 is the maximum; inactive = score below 0.9;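 as to AC50: curve fitted both ways so AC50 may mark viability loss or gain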). In a few lines:
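Human H295R adrenal cells, prestimulated 48 h with 10 uM forskolin, were exposed 48 h to chemicals in 0.1% DMSO. Viability was measured in the same wells by MTT (0.5 mg/ml, 4 h, 37 C), absorbance 570/650 nm, as percent of controls.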

Experiment [7] concerns chicken Androgen Receptor (AR), gene 422165. Nature of the experiment: ATG_chAR_XSP1: Attagene TRANS-FACTORIAL Multi-Species (XSP1) HepG2 Assay for chicken Androgen Receptor (AR) (AID 2283768). In outline: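 HepG2 cells transiently transfected with multiplexed GAL4-UAS reporter units expressing chimeric chicken AR-Gal4; 3 nM 6-alpha-fluorotestosterone for partial AR stimulation; 24 h after dosing, reporter mRNA by RT-PCR and capillary electrophoresis, gain-of-signal versus DMSO.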

Experiment [8] concerns frog Androgen Receptor (AR), gene 399456. Nature of the experiment: ATG_frAR_XSP1: Attagene TRANS-FACTORIAL Multi-Species (XSP1) HepG2 Assay for frog Androgen Receptor (AR) (AID 2283770).
The test system of experiment [9] is Thyroperoxidase (TPO), gene 445522. Nature of the experiment: CCTE_Simmons_GUA_TPO: CCTE's Guaiacol Assay for Thyroperoxidase (TPO) Inhibition, Simmons Lab (AID 2283750). In outline: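 Porcine thyroid microsomes (25 ug) in 200mM potassium phosphate, preincubated 30 s at 37C with compound (8 concentrations, 5 nM–87.5 uM) and 35mM guaiacol; 1mM H2O2 starts reaction. Absorbance change at 450nm over first 80 s; loss of signal versus DMSO, three replicates.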

Chain of Luciferin 4-monooxygenase (Photinus pyralis) (P08659 whole entry, looked up): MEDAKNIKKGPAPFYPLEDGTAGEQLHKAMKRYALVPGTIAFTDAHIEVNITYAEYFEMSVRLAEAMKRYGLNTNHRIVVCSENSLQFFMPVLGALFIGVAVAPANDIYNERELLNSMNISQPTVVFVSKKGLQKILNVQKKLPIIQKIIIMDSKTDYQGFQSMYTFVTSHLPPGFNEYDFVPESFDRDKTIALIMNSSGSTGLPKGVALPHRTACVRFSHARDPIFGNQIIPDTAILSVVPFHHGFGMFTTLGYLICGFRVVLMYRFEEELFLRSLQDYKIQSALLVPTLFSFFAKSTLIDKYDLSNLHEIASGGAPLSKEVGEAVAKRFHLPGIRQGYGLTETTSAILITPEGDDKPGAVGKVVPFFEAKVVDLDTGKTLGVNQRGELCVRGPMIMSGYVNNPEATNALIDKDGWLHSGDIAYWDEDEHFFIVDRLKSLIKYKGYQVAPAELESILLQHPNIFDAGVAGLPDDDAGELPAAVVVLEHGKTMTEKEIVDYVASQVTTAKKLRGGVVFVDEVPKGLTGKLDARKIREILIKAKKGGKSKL

For the molecule `ClC1=C(Cl)[C@]2(Cl)[C@@H]3[C@@H]4C[C@@H]([C@H]5O[C@@H]45)[C@@H]3[C@@]1(Cl)C2(Cl)Cl`, the result in [1], in experiment [2] and in experiment [3] was inactive.

Consider `C=CC(=O)NCNC(=O)C=C`, for which the figures for the AC50 in experiment [1], in experiment [2] and in experiment [4] were 65.6 µM (active), 81.3 µM (active) and 73.2 µM (active), respectively. Moreover, the molecule was classed as inactive in experiment [3].

With `COS(=O)(=O)OC`, the result in [1], in [2], in experiment [3] and in [5] was inactive.

As for `Clc1ccc(C(c2ccccc2Cl)C(Cl)(Cl)Cl)cc1` (stereo not given), the AC50 in experiment [1] is 79.3 µM (active); in [2], 54.5 µM (active); in [4], 69.9 µM (active). Moreover, the molecule was called inactive in experiment [6] and in experiment [3].

For the molecule `Cc1cc(O)ccc1Cl`, the outcome in experiment [1], in [2], in experiment [4], in [6] and in experiment [3] was inactive.

Turning to `O=NN(c1ccccc1)c1ccccc1`, the outcome in experiment [1], in experiment [2], in experiment [4] and in [3] was inactive.

Consider `CCC(C)c1cc([N+](=O)[O-])cc([N+](=O)[O-])c1O` (stereo not given), for which the result in experiment [1], in experiment [2] and in [4] was inactive. In experiment [3], the concentration at half-maximal activity (AC50) is 0.346 µM (active).

With `CCOCCOC(C)=O`, the result in experiment [1], in [2], in experiment [6] and in [3] was inactive.

For the molecule `C1CC2OC2CC1C1CO1` (stereo not given), the concentration at half-maximal activity (AC50) in experiment [1] is 79.3 µM (active); in [2] it was 47 µM (active); in experiment [4], 66.1 µM (active). For the same molecule, in experiment [3], the molecule was called inactive.

For the molecule `N#Cc1ccc(N(CC(N)=O)CC(F)(F)F)cc1C(F)(F)F`, the outcome in [6] and in experiment [3] was inactive.

On to `CCCCCCOC(=O)c1ccccc1C(=O)OCCCCCC`, for which the result in [1], in [2], in experiment [6] and in experiment [3] was inactive. In addition, the AC50 in experiment [4] is 3.69 µM (active); in experiment [6], 25.5 µM (active).

On to `CC(C)(c1ccccc1)c1ccc(O)cc1`, for which the AC50 in [3] was 27 µM (active). For the same molecule, the outcome in experiment [5] was inactive.

Consider `CC(C)(O)C(=O)Nc1ccc([N+](=O)[O-])c(C(F)(F)F)c1`, for which, in experiment [3], the concentration at half-maximal activity (AC50) was 20.3 µM (active).

Consider `O=C(O)C(F)(F)C(F)(F)C(F)(F)C(F)(F)C(F)(F)C(F)(F)C(F)(F)C(F)(F)F`, for which the molecule was classed as inactive in experiment [3] and in experiment [5].

On to `CCCCCCCCCc1ccc(O)cc1`, for which the outcome in [3] and in [5] was inactive.

For the molecule `CC(C)C(=O)OCC(C)(C)C(OC(=O)C(C)C)C(C)C` (stereo not given), the concentration at half-maximal activity (AC50) in [3] is 27.2 µM (active).

`Cc1ccc(O)c(C)c1`: the outcome in experiment [6], in experiment [3] and in [5] was inactive.

Take `Cc1ccccc1O`: the call in experiment [3] was inactive.

With `O=C(NC(=O)c1cc(F)c(F)cc1Cl)Nc1cc(F)ccc1N1CCC(C(=O)O)CC1`, the result in experiment [3] was inactive.

As for `C[C@]12CCC(=O)C=C1CC[C@@H]1[C@@H]2CC[C@@]2(C)[C@H]1CC[C@]2(C)O`, the molecule was called inactive in experiment [6] and in experiment [3]. Besides, the values for the AC50 in experiment [7] and in experiment [8] were 0.000449 µM (active) and 0.0038 µM (active), respectively.

For the molecule `CCOP(=S)(OCC)SCSC(C)(C)C`, the result in experiment [6] and in experiment [3] was inactive.

With `COc1ccc(O)c(C(C)(C)C)c1`, the call in experiment [3] and in [5] was inactive.

Consider `CCC(C)(c1ccc(O)cc1)c1ccc(O)cc1`, for which the AC50 is 49.3 µM (active) in [3] and 189 µM (active) in experiment [9]. Besides, the molecule was called inactive in experiment [5].

With `Oc1c(Cl)c(Cl)c(Cl)c(Cl)c1Cl`, the result in experiment [6] and in experiment [5] was inactive. Further, in experiment [3], the half-maximal activity concentration (AC50) was 1.03 µM (active).

As for `O=S(=O)(O)C(F)(F)C(F)(F)C(F)(F)C(F)(F)F`, the outcome in experiment [3] was inactive.

Regarding `Cc1ccccc1[N+](=O)[O-]`, in experiment [3], the outcome was inactive.

For the molecule `CN(C)CCO`, the result in [3] was inactive.

For `CCOC(=O)C(O)(c1ccc(Cl)cc1)c1ccc(Cl)cc1`, the outcome in [3] was inactive.

Turning to `CCCN(CCC)N=O`, the result in experiment [3] was inactive.

`Oc1ccc(Cl)cc1Cl`: the call in experiment [6] and in [3] was inactive.

With `CC(c1ccc(O)cc1)(c1ccc(O)cc1)c1ccc(O)cc1`, the molecule was called inactive in experiment [3] and in [5].

As to `O=S(=O)(O)C(F)(F)C(F)(F)C(F)(F)C(F)(F)C(F)(F)C(F)(F)F`, the AC50 in [3] was 36.6 µM (active).

Consider `O=C(N[C@H]1CN2CCC1CC2)c1cc2ccoc2cn1`, for which the call in [3] was inactive.

For `ClC1=C(Cl)[C@]2(Cl)[C@@H]3[C@@H](Cl)[C@H]4O[C@H]4[C@@H]3C1(Cl)C2(Cl)Cl`, the call in [3] was inactive.

As to `Cc1cc2c3c(c1)C(c1ccccc1)=N[C@@H](NC(=O)c1ccncc1)C(=O)N3CC2`, the molecule was called inactive in [6] and in experiment [3].

For the molecule `ClC(Cl)=C(c1ccc(Cl)cc1)c1ccc(Cl)cc1`, the outcome in experiment [3] was inactive.

For the molecule `O=C(NC(=O)c1c(F)cccc1F)Nc1cc(Cl)c(OC(F)(F)C(F)F)c(Cl)c1`, the result in [6], in [3] and in experiment [5] was inactive.

On to `C[C@]12CCC(=O)C=C1CC[C@@H]1[C@@H]2CC[C@]2(C)C(=O)CC[C@@H]12`, for which the outcome in experiment [6], in experiment [5] and in experiment [7] was inactive. The AC50 was 67.7 µM (active) in [3] and 0.0535 µM (active) in [7].

For `Cc1cccc([N+](=O)[O-])c1`, in experiment [3], the molecule was classed as inactive.

On to `Clc1ccc(Cl)cc1`, for which, in experiment [3], the call was inactive.

Consider `Cc1cc(-c2ccc(N)c(C)c2)ccc1N`, for which the result in experiment [6] and in experiment [3] was inactive.

Consider `O=C(O)C(F)(F)C(F)(F)C(F)(F)C(F)(F)C(F)(F)F`, for which the call in experiment [3] was inactive.

Regarding `O=C(O)C(F)(F)C(F)(F)C(F)(F)C(F)(F)C(F)(F)C(F)(F)C(F)(F)C(F)(F)C(F)(F)F`, the molecule was classed as inactive in experiment [6], in experiment [3] and in experiment [5].

For `c1ccc(-c2ccccc2)cc1`, the molecule was classed as inactive in experiment [3] and in [5].
